Most compounds without a hit are left out; they make up all but 3.2% or so of the library.
Pemphigus Ab inh: blocks pemphigus antibody binding to human desmoglein-3; DSG3-coupled beads, scFv-anti-DSG3-GFP binding, flow cytometry; hits give low values; actives 0.48% (n = 310,000); binding (percent of control), % at 10 µM;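 active = binding more than 3 SD below its plate's average and above zero; inconclusive = below that plate limit but binding exactly zero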;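 note: hits lower antibody fragment binding to DSG3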
NadD inh: inhibitors of Staphylococcus aureus NadD; purified NadD enzyme, colorimetric absorbance read-out; inhibition, % at 20 µM; actives 0.78% (n = 360,000); in the data active = inhibition above about 26%
rCAG RNA binder: r(CAG) repeat RNA binding; TO-PRO-1 dye displacement fluorescence; inhibition, % at 3 µM; actives 1.3% (n = 370,000);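 active = inhibition above the plate cutoff, the mean of all test compounds on that plate plus 3 SD, cut at about 35% in these data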;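 note: higher means more dye released from RNA so lower well fluorescence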
MsrA inhibitor: inhibitors of bovine MsrA. purified bovine MsrA, absorbance read-out. inhibition, % at 15.5 µM. actives 0.75% (n = 360,000)
bovine MsrA act: bovine methionine sulfoxide reductase A activation | activation, % at 10.6 µM | purified bovine MsrA, absorbance read-out | actives 0.3% (n = 360,000); in the data active = activation above about 7.5%
DAGLB inhibitor: blocks human DAGLB lipase activity | Q8NCG7 | AID 504411 | inhibition, % at 5.17 µM | actives 0.059% (n = 340,000) | HEK293T DAGLB membrane lysate, EnzChek fluorogenic substrate; in the data active = inhibition above about 34%
Target sequence (Q8NCG7 whole entry, looked up): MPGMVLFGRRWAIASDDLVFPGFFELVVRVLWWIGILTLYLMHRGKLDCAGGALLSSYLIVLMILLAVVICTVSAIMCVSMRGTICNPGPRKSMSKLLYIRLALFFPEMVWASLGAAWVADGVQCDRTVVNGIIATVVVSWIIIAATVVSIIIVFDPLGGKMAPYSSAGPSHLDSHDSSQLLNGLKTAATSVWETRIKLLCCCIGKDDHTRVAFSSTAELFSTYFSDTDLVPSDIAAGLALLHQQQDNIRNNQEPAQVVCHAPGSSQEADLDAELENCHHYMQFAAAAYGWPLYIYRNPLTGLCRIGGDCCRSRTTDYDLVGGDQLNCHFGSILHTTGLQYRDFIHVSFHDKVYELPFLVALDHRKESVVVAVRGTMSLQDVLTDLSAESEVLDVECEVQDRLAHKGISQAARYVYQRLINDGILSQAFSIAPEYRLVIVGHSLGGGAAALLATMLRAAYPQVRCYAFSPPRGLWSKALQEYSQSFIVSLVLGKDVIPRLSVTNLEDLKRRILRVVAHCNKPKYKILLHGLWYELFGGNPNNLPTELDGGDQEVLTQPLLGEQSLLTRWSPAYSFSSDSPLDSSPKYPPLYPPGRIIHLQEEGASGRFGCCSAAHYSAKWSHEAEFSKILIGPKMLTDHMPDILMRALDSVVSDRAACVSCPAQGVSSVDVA
MsrA act confirm: confirmation of bovine methionine sulfoxide reductase A activators; AID 602270; actives 12% (n = 1,000); purified bovine MsrA, absorbance read-out; activation, % at 10.6 µM; shares compounds with bovine MsrA act; in the data active = activation above about 4%;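 note: enzyme coupled to thioredoxin and thioredoxin reductase with NADPH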
NadD inh conf: NadD (S. aureus) inhibition, single concentration confirmation. shares compounds with NadD inh. purified S. aureus NadD, colorimetric enzyme assay. inhibition, % at 20 µM. actives 13% (n = 2,000). AID 624309; in the data active = inhibition mostly above about 42%, no sharp cut-off; inactive = mostly below about 42%
MsrA conf: bovine MsrA inhibition, confirmed. shares compounds with MsrA inhibitor. purified bovine MsrA, absorbance read-out. actives 41% (n = 2,300). inhibition, % at 15.5 µM. AID 651822;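 note: coupled to thioredoxin reductase with NADPH and selenocystamine and DMSO as substrate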
Large screens that a line does not name were inactive (follow-up assays come after a bar, where shown). Cut-off read from the data, not from the text of the source, unless noted: active = inhibition above about 4.5%; inactive = the rest.

Cc1ccc(OCC(=O)Nc2cc(-c3nn4c(C)nnc4s3)ccc2C)cc1	bovine MsrA act 9.7 | MsrA act confirm inactive
CCCS(=O)(=O)N1CCCC(C(=O)N2CCC(Cc3ccccc3)CC2)C1 (stereo not drawn)	bovine MsrA act 7.7 | MsrA act confirm inactive
COC(=O)[C@]12C[C@H](CC(=O)NCC3CCCCC3)C(=O)N(Cc3cccc4ccccc34)C1=C[C@H](C(C)C)O[C@@H]2C1CC1	none (no result: Pemphigus Ab inh, NadD inh, MsrA inhibitor, bovine MsrA act, DAGLB inhibitor)
COC(=O)[C@]12C[C@H](CC(=O)NCC3CCCCC3)C(=O)N(Cc3cccc4ccccc34)C1=C[C@H](COCc1ccccc1)O[C@@H]2C	none (no result: Pemphigus Ab inh, NadD inh, MsrA inhibitor, bovine MsrA act, DAGLB inhibitor)
COc1cc(C(=O)Nc2ccc(S(=O)(=O)Nc3onc(C)c3C)cc2)cc(OC)c1OC	none
CCCCCCCCN1C(=O)[C@@H](CC(=O)N2CCOCC2)C[C@@]2(C(=O)OC)C1=C[C@H](C1CCCC1)O[C@@H]2C	none (no result: Pemphigus Ab inh, NadD inh, bovine MsrA act, DAGLB inhibitor)
O=C(Nc1ccccc1N1CCOCC1)c1ccccc1NS(=O)(=O)c1ccc(F)cc1	none
CCCC(C)(C)C(=O)N1CCC1(C)C(=O)NS(=O)(=O)c1ccccc1Cl (stereo not drawn)	none (no result: Pemphigus Ab inh, DAGLB inhibitor)
Cc1cc(C)c2c(-n3cccc3)c(C(=O)NNS(=O)(=O)c3ccc(Br)cc3)sc2n1	bovine MsrA act 8.5 | MsrA act confirm inactive
O=C1C(Cl)=C(Nc2ccc3cn[nH]c3c2)C(=O)c2ccccc21	MsrA inhibitor 17, bovine MsrA act 26 | MsrA act confirm 15 | MsrA conf 10
COc1cc(C=c2c3ccccc3n3c2cc(-c2ccccc2)[n+]3C)cc(OC)c1OC	MsrA inhibitor 12, bovine MsrA act 18 (no result: Pemphigus Ab inh) | MsrA act confirm 9.9 | MsrA conf inactive
O=C1/C(=C/c2ccncc2)SC(=S)N1C1CCCCC1	none (no result: Pemphigus Ab inh)
COc1ccc(N2CCN(Cc3cc4c(cc3O)CCC4)CC2)cc1	bovine MsrA act 14 | MsrA act confirm inactive
Cc1ccc(/C=C/c2nnc(-c3ccc(C)cc3)o2)cc1	none
O=C(COC(=O)Cc1ccccc1F)Nc1ccc2c(c1)OCCO2	bovine MsrA act 11 | MsrA act confirm inactive
COc1ccc(NS(=O)(=O)c2cc(NC(=O)c3ccc(F)cc3)ccc2OC)cc1	bovine MsrA act 9.7 | MsrA act confirm inactive
O=C(O)c1cccc(NC2=C(N3CCOCC3)C(=O)c3ccccc3C2=O)c1	none
Cc1ccc(CNC(=O)c2ccc(N3CCC4(CC3)CC(c3cccc(Br)c3)=NO4)c(NC(=O)c3ccccc3)c2)cc1	none
Cc1ccccc1-n1sc2cc(F)ccc2c1=O	Pemphigus Ab inh 69, bovine MsrA act 15 | MsrA act confirm 9.7
O=C(NCC(c1ccco1)N1CCCC1)c1ccc(S(=O)(=O)Nc2ccccc2Cl)cc1 (stereo not drawn)	none (no result: Pemphigus Ab inh)
Cc1oc2c(cc(NS(=O)(=O)c3ccc(F)cc3)c3ccccc32)c1C(=O)O	none
Cn1ccsc1=NC(=O)c1ccc([N+](=O)[O-])o1	bovine MsrA act 8.8 | MsrA act confirm inactive
O=C1c2ccccc2C(=O)c2cc(S(=O)(=O)Nc3ccccc3)ccc21	MsrA inhibitor 29, bovine MsrA act 10.0 | MsrA act confirm 5.8 | MsrA conf 31
CCCC[C@H](C(=O)N(C)c1ccccc1)[C@@H](O)c1ccc(Cl)cc1	none (no result: Pemphigus Ab inh, NadD inh, MsrA inhibitor, bovine MsrA act, DAGLB inhibitor)
COc1ccccc1OCc1ccc(C(=O)Nc2ccccc2)cc1	bovine MsrA act 12 | MsrA act confirm inactive
COC(=O)C1CN(Cc2ccc(OC)cc2)CCS(=O)(=O)N1Cc1ccc(C)cc1 (stereo not drawn)	none (no result: Pemphigus Ab inh, NadD inh, MsrA inhibitor, bovine MsrA act, DAGLB inhibitor)
COc1ccc(NC(=O)CSCC(=O)N(C)Cc2ccc(Cl)c(Cl)c2)cc1	bovine MsrA act 11 (no result: Pemphigus Ab inh) | MsrA act confirm inactive
COc1ccc(CNC(=O)c2c(C)oc3c2C(=O)c2ccccc2C3=O)cc1	MsrA inhibitor 7.6, bovine MsrA act 7.9 | MsrA act confirm 8.0 | MsrA conf 9.0
CSc1ccc(/C=C2\CCn3c2nc2cc(C(=O)O)ccc2c3=O)cc1	MsrA inhibitor 5.0, bovine MsrA act 10 | MsrA act confirm inactive | MsrA conf 4.8
Clc1ccc(-n2c(SCc3cccc4ccccc34)nnc2-c2cccnc2)cc1	none (no result: Pemphigus Ab inh, NadD inh, MsrA inhibitor, bovine MsrA act, DAGLB inhibitor)
O=C(Nc1ccc2c(c1)OCCO2)C(C1CC1)N1CCN(C/C=C/c2ccccc2)CC1 (stereo not drawn)	none (no result: Pemphigus Ab inh, DAGLB inhibitor)
CC(C)N1CCCCC(NC(=O)c2c(F)cccc2F)C1=O (stereo not drawn)	none (no result: Pemphigus Ab inh, NadD inh, MsrA inhibitor, bovine MsrA act, DAGLB inhibitor)
CCCCCn1c(=O)c2ccccc2n2c(=S)[nH]nc12	bovine MsrA act 9.6 | MsrA act confirm inactive
CC(=O)NC(Cc1ccccc1C)C(=O)NC1CCN(c2nnnn2-c2ccccc2)CC1 (stereo not drawn)	bovine MsrA act 12 | MsrA act confirm inactive
COc1ccc(NC(=O)C2(C)Cc3c(-c4ccc5c(c4)OCO5)ccnc3O2)cn1 (stereo not drawn)	none (no result: Pemphigus Ab inh, DAGLB inhibitor)
CC(C)n1c(=S)[nH]c2scc(-c3cccs3)c2c1=O	NadD inh 30, bovine MsrA act 8.0 | MsrA act confirm inactive | NadD inh conf 67
Cn1nc(-c2ccc(Cl)cc2)c2cc(C(=O)N3CCN(c4ccccc4)CC3)sc21	none
O=C(NCCc1ccc(Cl)cc1)C12CC3CC(CC(O)(C3)C1)C2	bovine MsrA act 9.2 | MsrA act confirm inactive
COc1ccc(N2CC(C(=O)OCC(=O)Nc3cc(C)on3)CC2=O)cc1 (stereo not drawn)	bovine MsrA act 8.0 | MsrA act confirm inactive
O=C(CCCN1C(=O)/C(=C/c2ccccc2OC(F)F)SC1=S)Nc1cccnc1	none
Cc1nn(C)c(C)c1CN(C)C(=O)C1c2ccccc2Oc2ccccc21	none
O=C(Cc1ccccc1)NC1CCCCN(Cc2ccc(Cl)cc2)C1=O (stereo not drawn)	none (no result: Pemphigus Ab inh, NadD inh, MsrA inhibitor, bovine MsrA act, DAGLB inhibitor)
CC1=C(C(=O)OC(C)C)C(c2cccc(F)c2)N2C(=O)C(C)SC2=N1 (stereo not drawn)	bovine MsrA act 9.8 | MsrA act confirm inactive
CCCCn1c(=O)c2ccccc2n2c(=S)[nH]nc12	none (no result: Pemphigus Ab inh)
COc1ccc(NC(=O)c2sc(=O)n(Cc3ccc(F)c(Cl)c3)c2C)cc1OC	none (no result: Pemphigus Ab inh, DAGLB inhibitor)
CN(C)C(=O)c1ccc2c(c1[N+](=O)[O-])C(=O)c1ccccc1C2=O	none
COc1cccc(/C=N/NC(=O)c2[nH]c(C)c(C(=O)N/N=C/c3cccc(OC)c3)c2C)c1	none
COc1ccc(Cc2c(-c3ccc(C#N)cc3)nc3c(Cl)cc(C(F)(F)F)cn23)c(C)c1	none (no result: Pemphigus Ab inh, DAGLB inhibitor)
Cc1cccc(NC(=O)c2cc(S(=O)(=O)N3CCCCC3)ccc2Cl)n1	bovine MsrA act 12 | MsrA act confirm inactive
Cc1[nH]c(C)c2c(=O)n(Cc3ccc(Cl)cc3)ncc12	bovine MsrA act 14 | MsrA act confirm inactive
C[C@@H](CSc1ccccc1)CN1CC[C@H](C(C)(C)C)CCC1=O	bovine MsrA act 8.2 | MsrA act confirm inactive
O=C(c1ccccc1)c1coc2c1C(=O)c1ccccc1C2=O	MsrA inhibitor 19, bovine MsrA act 8.2 | MsrA act confirm 16 | MsrA conf 26
